# From the supplement of paper PMC6411743
# ± gives the standard deviation of the averaged measurements. Of roughly 5,400 targets only a part is listed; those with the largest changes were picked by preference.
# Target: A0A0A0MT26|P13637|P13637-2|P13637-3 (UniProt P13637)
# Experiment: NP40-soluble protein abundance relative to vehicle (solubility fold change) (ratio); higher = more soluble protein in presence of GTP
# Experimental: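 Solubility proteome profiling in Jurkat crude lysate. Lysate was treated with Mg-GTP (0.1-10 mM) for 10 min at room temperature and 3 min at 37 °C, then solubilised with 0.8% NP40 and benzonase, followed by ultracentrifugation. Proteins were quantified by TMT10 LC-MS/MS; the value is the NP40-soluble abundance relative to the NP40-processed vehicle, from 3 independent experiments.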
smiles,measurement,setting,value
Nc1nc2c(ncn2[C@@H]2O[C@H](COP(=O)(O)OP(=O)(O)OP(=O)(O)O)[C@@H](O)[C@H]2O)c(=O)[nH]1 [guanosine triphosphate],NP40-soluble protein abundance,concentration: 0.1mM,1.01 ± 0.05
same,NP40-soluble protein abundance,concentration: 0.5mM,1.01 ± 0.028
same,NP40-soluble protein abundance,concentration: 1mM,1.02 ± 0.028
same,NP40-soluble protein abundance,concentration: 2mM,0.982 ± 0.029
same,NP40-soluble protein abundance,concentration: 4mM,1.01 ± 0.042
same,NP40-soluble protein abundance,concentration: 6mM,1 ± 0.0083
same,NP40-soluble protein abundance,concentration: 8mM,1 ± 0.034
same,NP40-soluble protein abundance,concentration: 10mM,0.958 ± 0.047
